Laboratory results taken from the supplement of paper PMC11732987, “Enantioselective OTUD7B fragment discovery through chemoproteomics screening and high-throughput optimisation” (Communications Chemistry, 2025).

Columns and labels:
Assay in all cases: log2 ratio of Biotin-Ahx-Ub-VS probe labelling (fragment/DMSO); higher = less target engagement (more negative = stronger competition), active = hit call of the paper (q ≤ 0.05, log2 ratio ≤ -1)
Conditions in all cases: compound concentration: 200 uM; treatment time: 3 h
[1] = target: T1, OTUD6B (UniProt Q8N6M0)
T1 sequence (whole entry): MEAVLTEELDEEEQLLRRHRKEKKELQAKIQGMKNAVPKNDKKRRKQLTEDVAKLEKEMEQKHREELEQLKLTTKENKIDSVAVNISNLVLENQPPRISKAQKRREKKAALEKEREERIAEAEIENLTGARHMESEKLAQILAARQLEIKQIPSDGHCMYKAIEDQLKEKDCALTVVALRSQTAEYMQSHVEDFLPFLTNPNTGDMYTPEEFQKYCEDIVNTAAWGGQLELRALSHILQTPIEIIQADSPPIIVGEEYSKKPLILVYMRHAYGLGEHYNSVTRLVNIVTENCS
Summary of the method: (§1)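 Each value is an average log2 ratio of fragment to vehicle, tested by unpaired t-test. The underlying Spectronaut label-free quantities were global-median-normalised, and only proteins with ≥2 unique peptides were included. Triplicate HEK293T lysate samples (495 µg) were exposed to fragment at 200 µM or vehicle for 3 h, then to Biotin-Ahx-Ub-VS at 0.5 µM final for 1 h, before NeutrAvidin enrichment of labelled DUBs, LysC and trypsin digestion, and diaPASEF LC-MS/MS.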

[2] = target: T2, OTUD7B (UniProt Q6GQQ9)
T2 sequence (whole entry): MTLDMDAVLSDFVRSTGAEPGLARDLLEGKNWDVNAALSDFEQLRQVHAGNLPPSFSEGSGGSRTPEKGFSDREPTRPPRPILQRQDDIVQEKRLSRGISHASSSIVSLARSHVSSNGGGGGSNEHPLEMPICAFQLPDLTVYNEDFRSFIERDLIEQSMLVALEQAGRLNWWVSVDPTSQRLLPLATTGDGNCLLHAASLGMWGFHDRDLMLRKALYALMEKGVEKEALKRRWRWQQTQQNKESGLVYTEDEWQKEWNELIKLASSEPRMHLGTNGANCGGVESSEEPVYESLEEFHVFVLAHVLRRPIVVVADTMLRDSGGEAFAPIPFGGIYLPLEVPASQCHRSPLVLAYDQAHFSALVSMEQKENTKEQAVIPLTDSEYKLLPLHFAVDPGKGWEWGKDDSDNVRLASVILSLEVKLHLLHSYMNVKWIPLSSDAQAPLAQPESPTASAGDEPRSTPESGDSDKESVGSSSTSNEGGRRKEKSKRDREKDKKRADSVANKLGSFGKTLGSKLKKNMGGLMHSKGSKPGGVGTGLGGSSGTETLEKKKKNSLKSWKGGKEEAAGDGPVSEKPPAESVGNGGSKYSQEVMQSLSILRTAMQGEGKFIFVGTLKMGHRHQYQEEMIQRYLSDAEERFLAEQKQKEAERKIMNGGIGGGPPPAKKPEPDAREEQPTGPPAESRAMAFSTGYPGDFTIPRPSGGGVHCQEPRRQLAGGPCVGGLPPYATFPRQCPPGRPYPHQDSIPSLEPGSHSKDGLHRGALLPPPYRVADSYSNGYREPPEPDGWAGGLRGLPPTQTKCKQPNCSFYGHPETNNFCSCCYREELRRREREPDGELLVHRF
Summary of the method: as §1

[3] = target: PRPF8 (UniProt Q6P2Q9)
Summary of the method: as §1

[4] = target: T3, PSMD7 (UniProt P51665)
T3 sequence (whole entry): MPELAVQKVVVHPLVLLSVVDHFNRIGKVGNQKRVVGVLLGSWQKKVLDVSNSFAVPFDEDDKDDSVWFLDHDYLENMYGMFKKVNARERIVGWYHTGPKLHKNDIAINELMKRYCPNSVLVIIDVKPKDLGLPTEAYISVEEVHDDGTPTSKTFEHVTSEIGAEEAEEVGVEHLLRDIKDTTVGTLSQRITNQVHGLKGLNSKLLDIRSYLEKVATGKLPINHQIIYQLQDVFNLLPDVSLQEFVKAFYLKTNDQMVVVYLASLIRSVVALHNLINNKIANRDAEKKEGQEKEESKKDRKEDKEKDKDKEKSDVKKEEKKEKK
Summary of the method: as §1

[5] = target: UCHL1 (UniProt P09936)
Summary of the method: as §1

[6] = target: T4, UCHL3 (UniProt P15374)
T4 sequence (whole entry): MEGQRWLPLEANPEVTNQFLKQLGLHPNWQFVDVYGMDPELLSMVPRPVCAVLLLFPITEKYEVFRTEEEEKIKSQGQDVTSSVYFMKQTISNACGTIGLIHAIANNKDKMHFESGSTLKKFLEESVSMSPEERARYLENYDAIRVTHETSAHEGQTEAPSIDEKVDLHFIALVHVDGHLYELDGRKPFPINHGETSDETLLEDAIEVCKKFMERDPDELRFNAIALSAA
Summary of the method: as §1

[7] = target: T5, UCHL5 (UniProt Q9Y5K5)
T5 sequence (whole entry): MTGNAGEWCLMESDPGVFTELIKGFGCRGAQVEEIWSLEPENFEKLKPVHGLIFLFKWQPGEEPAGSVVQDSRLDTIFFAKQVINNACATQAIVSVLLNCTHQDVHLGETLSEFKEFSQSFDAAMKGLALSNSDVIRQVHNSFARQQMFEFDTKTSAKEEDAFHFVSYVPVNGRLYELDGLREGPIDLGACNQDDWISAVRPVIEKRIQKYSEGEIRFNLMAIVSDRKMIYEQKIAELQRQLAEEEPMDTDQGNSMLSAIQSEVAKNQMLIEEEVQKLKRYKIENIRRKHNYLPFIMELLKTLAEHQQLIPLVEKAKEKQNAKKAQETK
Summary of the method: as §1

[8] = target: USP10 (UniProt Q14694)
Summary of the method: as §1

[9] = target: T6, USP15 (UniProt Q9Y4E8)
T6 sequence (whole entry): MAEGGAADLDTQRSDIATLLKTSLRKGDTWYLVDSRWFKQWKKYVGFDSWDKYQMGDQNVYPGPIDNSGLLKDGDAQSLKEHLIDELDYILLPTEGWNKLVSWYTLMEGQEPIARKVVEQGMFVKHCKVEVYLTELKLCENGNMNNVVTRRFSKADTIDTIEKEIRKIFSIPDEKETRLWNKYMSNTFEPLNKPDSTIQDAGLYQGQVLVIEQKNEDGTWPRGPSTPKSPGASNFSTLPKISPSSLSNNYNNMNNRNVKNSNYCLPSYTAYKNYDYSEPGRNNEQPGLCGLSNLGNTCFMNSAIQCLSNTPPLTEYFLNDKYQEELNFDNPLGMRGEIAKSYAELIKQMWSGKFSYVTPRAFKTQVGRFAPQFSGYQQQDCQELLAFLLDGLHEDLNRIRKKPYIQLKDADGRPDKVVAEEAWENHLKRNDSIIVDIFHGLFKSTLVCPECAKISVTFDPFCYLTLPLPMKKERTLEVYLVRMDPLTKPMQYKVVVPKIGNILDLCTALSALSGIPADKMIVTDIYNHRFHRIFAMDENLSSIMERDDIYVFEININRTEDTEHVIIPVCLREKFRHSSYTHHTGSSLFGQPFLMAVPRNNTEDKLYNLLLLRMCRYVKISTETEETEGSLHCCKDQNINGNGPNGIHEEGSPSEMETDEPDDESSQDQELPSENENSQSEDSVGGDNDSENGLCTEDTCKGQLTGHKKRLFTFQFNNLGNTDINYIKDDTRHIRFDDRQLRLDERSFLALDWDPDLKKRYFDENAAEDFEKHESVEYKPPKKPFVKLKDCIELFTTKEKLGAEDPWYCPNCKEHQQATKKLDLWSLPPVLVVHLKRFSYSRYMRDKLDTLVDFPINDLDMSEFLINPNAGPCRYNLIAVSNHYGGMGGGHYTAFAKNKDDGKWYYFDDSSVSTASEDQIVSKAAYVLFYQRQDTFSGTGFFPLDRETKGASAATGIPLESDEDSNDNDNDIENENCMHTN
Summary of the method: as §1

[10] = target: USP16 (UniProt Q9Y5T5)
Summary of the method: as §1

Measured: log2 ratio of Biotin-Ahx-Ub-VS probe labelling

Sequence of USP16 (Q9Y5T5 whole entry, looked up): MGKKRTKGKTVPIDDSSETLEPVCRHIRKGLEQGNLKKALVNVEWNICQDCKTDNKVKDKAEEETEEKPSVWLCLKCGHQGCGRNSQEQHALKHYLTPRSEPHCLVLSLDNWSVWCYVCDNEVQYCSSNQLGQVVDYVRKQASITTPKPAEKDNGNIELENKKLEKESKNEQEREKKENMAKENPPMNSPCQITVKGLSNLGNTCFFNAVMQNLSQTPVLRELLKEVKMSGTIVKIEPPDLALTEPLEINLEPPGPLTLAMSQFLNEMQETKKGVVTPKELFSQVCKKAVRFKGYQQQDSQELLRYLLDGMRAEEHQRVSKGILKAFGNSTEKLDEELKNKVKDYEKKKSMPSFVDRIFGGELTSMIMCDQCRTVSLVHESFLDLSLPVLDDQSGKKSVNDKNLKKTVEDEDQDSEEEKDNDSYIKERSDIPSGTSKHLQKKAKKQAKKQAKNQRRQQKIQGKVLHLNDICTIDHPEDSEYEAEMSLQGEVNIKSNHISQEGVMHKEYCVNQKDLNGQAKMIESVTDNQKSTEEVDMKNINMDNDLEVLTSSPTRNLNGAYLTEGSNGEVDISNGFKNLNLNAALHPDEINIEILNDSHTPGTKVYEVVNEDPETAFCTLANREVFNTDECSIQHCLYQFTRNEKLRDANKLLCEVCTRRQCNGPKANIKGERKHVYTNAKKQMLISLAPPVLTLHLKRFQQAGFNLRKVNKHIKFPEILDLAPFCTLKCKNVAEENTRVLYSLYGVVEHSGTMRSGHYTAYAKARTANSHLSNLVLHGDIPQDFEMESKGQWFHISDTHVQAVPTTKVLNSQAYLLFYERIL
Sequence of UCHL1 (P09936 whole entry, looked up): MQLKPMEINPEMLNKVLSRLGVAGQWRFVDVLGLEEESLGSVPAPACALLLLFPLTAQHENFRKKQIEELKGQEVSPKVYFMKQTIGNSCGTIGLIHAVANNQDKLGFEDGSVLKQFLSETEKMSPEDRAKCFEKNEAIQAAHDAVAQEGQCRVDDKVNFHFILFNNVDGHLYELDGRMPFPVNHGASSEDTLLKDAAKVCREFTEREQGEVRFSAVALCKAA
Sequence of USP10 (Q14694 whole entry): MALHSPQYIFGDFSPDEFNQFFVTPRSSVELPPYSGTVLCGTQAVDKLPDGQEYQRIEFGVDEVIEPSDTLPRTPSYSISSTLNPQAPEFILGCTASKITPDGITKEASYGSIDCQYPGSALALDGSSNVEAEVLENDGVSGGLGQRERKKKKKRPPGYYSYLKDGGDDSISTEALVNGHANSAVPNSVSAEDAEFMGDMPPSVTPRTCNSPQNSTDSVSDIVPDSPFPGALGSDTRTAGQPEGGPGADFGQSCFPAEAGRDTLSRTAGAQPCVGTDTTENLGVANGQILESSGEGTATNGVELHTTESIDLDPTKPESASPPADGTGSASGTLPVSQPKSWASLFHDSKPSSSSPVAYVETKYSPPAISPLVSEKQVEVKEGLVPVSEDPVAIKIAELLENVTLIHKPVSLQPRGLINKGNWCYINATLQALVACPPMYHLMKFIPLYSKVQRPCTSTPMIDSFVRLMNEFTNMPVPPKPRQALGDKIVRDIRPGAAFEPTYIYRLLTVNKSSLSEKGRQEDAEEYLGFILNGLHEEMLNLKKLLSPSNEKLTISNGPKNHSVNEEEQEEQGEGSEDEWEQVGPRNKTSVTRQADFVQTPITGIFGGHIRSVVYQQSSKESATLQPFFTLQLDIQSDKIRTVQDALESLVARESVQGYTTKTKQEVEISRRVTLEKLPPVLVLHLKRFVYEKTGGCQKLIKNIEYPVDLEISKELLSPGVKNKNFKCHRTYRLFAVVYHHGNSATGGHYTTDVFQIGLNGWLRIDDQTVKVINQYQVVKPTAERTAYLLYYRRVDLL

O=C(CCl)N1CCOC2(CCC2)C1
active: [2] -1.29 | [5] -1.53
inactive: [1] 0.01 | [3] -0.0922 | [4] -0.254 | [6] 0.273 | [7] -0.0117 | [8] 0.0764 | [9] 0.059 | [10] 0.246
